Test results: PubChem BioAssay AID1159580 (chemical genetic matrix, 2015)
Screen size: about 5,500 compounds; about 2,000 (36%) were called active. Not shown: some 18% with an inconclusive outcome. No stated cut-off is given here; in the data, active means normalized growth mostly below about 0.91 (no sharp cut-off); inconclusive means no clear call, values can overlap the other calls; inactive means mostly above about 0.92. The list shows a part of the results.

Test: chemical genetic growth profiling, strain panel (AID 1159580);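 further: tested at 20 µM; growth read once vehicle control cultures reached saturation at 30 °C; 1 = growth at the plate median or of vehicle wells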
Settings: growth OD

Measured: normalized growth

Cn1c(=O)c2c(ncn2CCO)n(C)c1=O
inactive: S. cerevisiae deletion strains, locus YJR075W, strain HOC1, stronger effect = lower value 1 | S. cerevisiae deletion strains, locus YKL009W, strain mrt4, stronger effect = lower value 0.99 | S. cerevisiae deletion strains, locus YKL068W, stronger effect = lower value 0.991 | S. cerevisiae deletion strains, locus YKL085W, strain MDH1 (second series), stronger effect = lower value 0.993 | S. cerevisiae deletion strains, locus YKL085W, strain MDH1, stronger effect = lower value 0.993 | S. cerevisiae deletion strains, locus YKL160W, strain elf1, stronger effect = lower value 1.02 | S. cerevisiae deletion strains, locus YKL190W, strain CNB1, stronger effect = lower value 1 | S. cerevisiae deletion strains, locus YKR001C, strain vps1, stronger effect = lower value 0.997 | S. cerevisiae deletion strains, locus YKR026C, strain gcn3, stronger effect = lower value 1.02 | S. cerevisiae deletion strains, locus YKR091W, strain srl3, stronger effect = lower value 1.02 | S. cerevisiae deletion strains, locus YLL001W, strain dnm1, stronger effect = lower value 0.993 | S. cerevisiae deletion strains, locus YLL026W, stronger effect = lower value 1.02 | S. cerevisiae deletion strains, locus YLL041C, strain sdh2, stronger effect = lower value 1.02 | S. cerevisiae deletion strains, locus YLR027C, strain aat2, stronger effect = lower value 1.01 | S. cerevisiae deletion strains, locus YLR039C, strain RIC1, stronger effect = lower value 1.02 | S. cerevisiae deletion strains, locus YLR058C, strain SHM2, stronger effect = lower value 1.01 | S. cerevisiae deletion strains, locus YLR102C, strain apc9, stronger effect = lower value 0.997 | S. cerevisiae deletion strains, locus YLR113W, strain HOG1, stronger effect = lower value 0.988 | S. cerevisiae deletion strains, locus YLR221C, strain rsa3, stronger effect = lower value 1.01 | S. cerevisiae deletion strains, locus YLR258W, strain gsy2, stronger effect = lower value 1.02 | S. cerevisiae deletion strains, locus YLR262C, strain YPT6 (second series), stronger effect = lower value 1.08 | S. cerevisiae deletion strains, locus YLR262C, strain YPT6, stronger effect = lower value 1.01 | S. cerevisiae deletion strains, locus YLR268W, strain sec22, stronger effect = lower value 1.06 | S. cerevisiae deletion strains, locus YLR320W, strain mms22, stronger effect = lower value 1.03 | S. cerevisiae deletion strains, locus YLR330W, strain CHS5, stronger effect = lower value 1 | S. cerevisiae deletion strains, locus YLR342W, strain FKS1 (second series), stronger effect = lower value 0.981 | S. cerevisiae deletion strains, locus YLR342W, strain FKS1, stronger effect = lower value 1.02 | S. cerevisiae deletion strains, locus YLR357W, strain rsc2, stronger effect = lower value 1 | S. cerevisiae deletion strains, locus YLR370C, strain arc18, stronger effect = lower value 1.02 | S. cerevisiae deletion strains, locus YLR371W, strain rom2, stronger effect = lower value 1.01 | S. cerevisiae deletion strains, locus YLR384C, strain iki3, stronger effect = lower value 1.01 | S. cerevisiae deletion strains, locus YLR418C, strain cdc73, stronger effect = lower value 0.985 | S. cerevisiae deletion strains, locus YML016C, strain PPZ1, stronger effect = lower value 1 | S. cerevisiae deletion strains, locus YML032C, strain rad52, stronger effect = lower value 1.03 | S. cerevisiae deletion strains, locus YML120C, strain ndi1, stronger effect = lower value 0.986 | S. cerevisiae deletion strains, locus YML124C, strain tub3, stronger effect = lower value 1 | S. cerevisiae deletion strains, locus YMR058W, strain fet3, stronger effect = lower value 1.02 | S. cerevisiae deletion strains, locus YMR078C, strain ctf18, stronger effect = lower value 0.998 | S. cerevisiae deletion strains, locus YMR125W, strain sto1, stronger effect = lower value 1.02 | S. cerevisiae deletion strains, locus YMR129W, stronger effect = lower value 1.02 | S. cerevisiae deletion strains, locus YMR205C, strain PFK2, stronger effect = lower value 1.02 | S. cerevisiae deletion strains, locus YMR223W, strain ubp8, stronger effect = lower value 0.971 | S. cerevisiae deletion strains, locus YMR231W, strain pep5, stronger effect = lower value 1 | S. cerevisiae deletion strains, locus YMR263W, strain SAP30, stronger effect = lower value 1.02 | S. cerevisiae deletion strains, locus YMR307W, strain GAS1, stronger effect = lower value 0.975 | S. cerevisiae deletion strains, locus YNL067W, strain RPL9B, stronger effect = lower value 1.02 | S. cerevisiae deletion strains, locus YNL071W, strain lat1, stronger effect = lower value 1.01 | S. cerevisiae deletion strains, locus YNL128W, strain TEP1, stronger effect = lower value 1 | S. cerevisiae deletion strains, locus YNL153C, strain GIM3, stronger effect = lower value 1.04 | S. cerevisiae deletion strains, locus YNL183C, strain NPR1, stronger effect = lower value 0.897 | S. cerevisiae deletion strains, locus YNL209W, strain ssb2, stronger effect = lower value 1.01 | S. cerevisiae deletion strains, locus YNL233W, strain BNI4, stronger effect = lower value 1.03 | S. cerevisiae deletion strains, locus YNL248C, strain rpa49, stronger effect = lower value 1.01 | S. cerevisiae deletion strains, locus YNL250W, strain rad50, stronger effect = lower value 0.997 | S. cerevisiae deletion strains, locus YNL271C, strain bni1, stronger effect = lower value 1.01 | S. cerevisiae deletion strains, locus YNL298W, strain CLA4, stronger effect = lower value 1.01 | S. cerevisiae deletion strains, locus YNL307C, strain MCK1, stronger effect = lower value 0.969 | S. cerevisiae deletion strains, locus YNL322C, strain KRE1 (second series), stronger effect = lower value 1.05 | S. cerevisiae deletion strains, locus YNL322C, strain KRE1, stronger effect = lower value 1 | S. cerevisiae deletion strains, locus YNR049C, strain mso1, stronger effect = lower value 1.02 | S. cerevisiae deletion strains, locus YNR052C, strain pop2, stronger effect = lower value 1.01 | S. cerevisiae deletion strains, locus YOL006C, strain TOP1, stronger effect = lower value 0.99 | S. cerevisiae deletion strains, locus YOL012C, strain htz1 1.01 | S. cerevisiae deletion strains, locus YOL147C, strain pex11, stronger effect = lower value 1.01 | S. cerevisiae deletion strains, locus YOR001W, strain rrp6, stronger effect = lower value 1.02 | S. cerevisiae deletion strains, locus YOR061W, strain CKA2, stronger effect = lower value 1.01 | S. cerevisiae deletion strains, locus YOR069W, strain VPS5, stronger effect = lower value 1.01 | S. cerevisiae deletion strains, locus YOR070C, strain gyp1, stronger effect = lower value 1.02 | S. cerevisiae deletion strains, locus YOR080W, strain dia2, stronger effect = lower value 1.04 | S. cerevisiae deletion strains, locus YOR083W, strain WHI5, stronger effect = lower value 1.02 | S. cerevisiae deletion strains, locus YOR106W, strain vam3, stronger effect = lower value 1.03 | S. cerevisiae deletion strains, locus YOR136W, strain idh2, stronger effect = lower value 0.993 | S. cerevisiae deletion strains, locus YOR144C, strain elg1, stronger effect = lower value 0.997 | S. cerevisiae deletion strains, locus YOR184W, strain ser1, stronger effect = lower value 0.956 | S. cerevisiae deletion strains, locus YOR231W, strain MKK1, stronger effect = lower value 0.981 | S. cerevisiae deletion strains, locus YOR265W, strain rbl2, stronger effect = lower value 1.01 | S. cerevisiae deletion strains, locus YOR270C, strain vph1, stronger effect = lower value 1.05 | S. cerevisiae deletion strains, locus YOR290C, strain snf2, stronger effect = lower value 1.03 | S. cerevisiae deletion strains, locus YOR316C, strain cot1, stronger effect = lower value 1 | S. cerevisiae deletion strains, locus YPL051W, strain arl3, stronger effect = lower value 1.01 | S. cerevisiae deletion strains, locus YPL055C, strain LGE1, stronger effect = lower value 0.989 | S. cerevisiae deletion strains, locus YPL078C, strain atp4, stronger effect = lower value 1.02 | S. cerevisiae deletion strains, locus YPL106C, strain sse1, stronger effect = lower value 1.07 | S. cerevisiae deletion strains, locus YPL240C, strain hsp82, stronger effect = lower value 0.985 | S. cerevisiae deletion strains, locus YPL241C, strain CIN2, stronger effect = lower value 1.01 | S. cerevisiae deletion strains, locus YPL256C, strain CLN2, stronger effect = lower value 0.974 | S. cerevisiae deletion strains, locus YPR119W, strain clb2, stronger effect = lower value 1 | S. cerevisiae deletion strains, locus YPR141C, strain kar3, stronger effect = lower value 0.996 | S. cerevisiae deletion strains, locus YPR163C, strain tif3, stronger effect = lower value 1.02 | S. cerevisiae deletion strains, locus YPR167C, strain met16, stronger effect = lower value 0.997 | S. cerevisiae deletion strains, strain wtn01, stronger effect = lower value 1.03 | S. cerevisiae strains, strain wild type, stronger effect = lower value 0.998
